Source: PubChem BioAssay (Tox21)
“And” between values parts separate entries of the source, which are not always exact repeats. Equal values may be shown once. Inconclusive results are not listed. Where a structure was tested more than once in an assay, its records may differ in their call. The source made the active and inactive calls. Unless noted, calls come from the whole dose curve; as a rule, active = well fitted curve in the direction sought with a large enough effect in the repeat runs; inconclusive = weak or mixed curves; inactive = no such curve, though single readings can be large; an effect the other way counts as inactive or inconclusive.

How the values were obtained:
[1] = target: Thyrotropin-releasing hormone receptor (Homo sapiens) (UniProt P34981); assay: qHTS assay to identify small molecule agonists of the thyrotropin-releasing hormone receptor (TRHR) signaling pathway (AID 1346891; calls by dose curve;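 note: HEK293 cells expressing TRHR with calcium dye readout; series mostly up to about 58 µM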)
Summary of the method: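 Kinetic fluorescence (3 min, 1 s intervals) reported intracellular calcium after compound transfer onto TRHR-Hek293 cells pre-loaded with dye for 2 h at 37 °C.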

[2] = Human pregnane X receptor (PXR) small molecule agonists, qHTS cell viability counter screen (AID 1346977); note: nearly all actives have a fitted effect of over 50% in size; note: potency is the fitted concentration of half-maximal effect
Summary of the method: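 HepG2 cells stably carrying the PXR-Luc reporter are cultured with 5% charcoal-stripped FBS and treated with compounds for 24hr. CellTiter-Fluor is added at 23hr and fluorescence is read after 1hr.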

[3] = Caspase-3/7 induction in HepG2 cells by small molecules, qHTS assay (AID 1346978); note: nearly all actives have a fitted effect of over 15% in size
Summary of the method: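 Wild-type HepG2 cells (2,000/well) were settled 5 h at 37 C, 5% CO2, then exposed to compounds in DMSO for 17 h. Caspase-3/7 activity was read by luminescence 30 min after adding Caspase-Glo 3/7 reagent at room temperature.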

[4] = Caspase-3/7 induction in CHO-K1 cells by small molecules, qHTS cell viability counter screen (AID 1346979); note: nearly all actives have a fitted effect of over 35% in size; note: potency is the fitted concentration of half-maximal effect
Summary of the method: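 Seeding: 1,500 CHO-K1 cells/well. Rest: 5hr, 37C. Treatment: compounds in DMSO, 16hr. Read: CellTiter-Fluor, 1hr, fluorescence.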

[5] = Caspase-3/7 induction in CHO-K1 cells by small molecules, qHTS assay (AID 1346980); note: nearly all actives have a fitted effect of over 15% in size
Summary of the method: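 Wild-type cells were seeded at 1,500 per well and settled 5 hr at 37 C, 5% CO2, then exposed to DMSO-dissolved compounds for 17 hr. Caspase-Glo 3/7 reagent was added, and luminescence was read after 30min at room temperature.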

[6] = Caspase-3/7 induction in HepG2 cells by small molecules, qHTS cell viability counter screen (AID 1346981); note: nearly all actives have a fitted effect of over 30% in size; note: potency is the fitted concentration of half-maximal effect
Summary of the method: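 Treatment of HepG2 cells with DMSO-delivered compounds ran 16 hr at 37 C following a 5-hr pre-incubation of 2,000 cells/well. CellTiter-Fluor fluorescence, read after 1 hr, served as the viability measure in a qHTS format.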

[7] = target: Nuclear receptor subfamily 1 group I member 2 (Homo sapiens) (UniProt O75469); assay: Human pregnane X receptor (PXR) small molecule agonists, qHTS assay (AID 1346982); note: nearly all actives have a fitted effect of over 35% in size; note: potency is the fitted concentration of half-maximal effect
Summary of the method: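 Stable HepG2 line reporting PXR-mediated CYP3A4 expression via luciferase. Treatment: 24 hr with compounds in DMSO at 37 C. Detection: ONE-Glo luminescence.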

[8] = target: Nuclear receptor subfamily 1 group I member 2 (Rattus norvegicus) (UniProt Q9R1A7); assay: Rat pregnane X receptor (rPXR) activation by small molecules, qHTS assay (AID 1346983); settings: rPXR luciferase reporter cells, One-Glo luminescence, 24 h; max activation: stronger effect = higher value; note: nearly all actives have a fitted effect of over 20% in size; note: potency is the fitted concentration of half-maximal effect
Summary of the method: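 Cell-based rPXR luciferase reporter assay, 2,000 cells per well, rested 5hr at 37 C before compound addition in DMSO, then 24 hr at 37 C. One-Glo reagent was added and luminescence read after 30 min at room temperature.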

[9] = target: Nuclear receptor subfamily 1 group I member 2 (Homo sapiens) (UniProt O75469); assay: CYP3A4 induction through human pregnane X receptor (PXR) by small molecules, qHTS assay (AID 1346984); note: nearly all actives have a fitted effect of over 40% in size; note: potency is the fitted concentration of half-maximal effect
Summary of the method: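 After 24 h at 37C with compound, DPX-2 cells (HepG2, co-transfected PXR response element and CYP3A4 promoter-luciferase) got 3uM final P450-Glo Luciferin-IPA for 3 h; One-Glo luminescence followed.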

[10] = target: Nuclear receptor subfamily 1 group I member 2 (Homo sapiens) (UniProt O75469); assay: Human pregnane X receptor (PXR) activation by small molecules, qHTS assay (AID 1346985); note: nearly all actives have a fitted effect of over 40% in size; note: potency is the fitted concentration of half-maximal effect
Summary of the method: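 DPX-2 cells (HepG2 co-transfected with a PXR response element and a CYP3A4-promoter luciferase construct) were seeded at 2,000 per well, rested 5 hr at 37C, then exposed to DMSO-dissolved compounds for 24 hr. Activation was read as luciferase luminescence.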

[11] = target: Acetylcholinesterase (Homo sapiens) (UniProt P22303); assay: Acetylcholinesterase (AChE) small molecule antagonists: colormetric cell-based qHTS assay (AID 1347395; calls by dose curve; note: nearly all actives have a fitted effect of over 30% in size; note: potency is the fitted concentration of half-maximal effect)
Summary of the method: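 Quantitative HTS in attached SH-SY5Y cells: 30 min compound exposure, then 90 min with acetylthiocholine and DTNB at 37 C; colour from thiocholine reports AChE activity.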

[12] = target: Acetylcholinesterase (Homo sapiens) (UniProt P22303); assay: Acetylcholinesterase (AChE) small molecule antagonists: enzyme-based qHTS assay (AID 1347397; calls by dose curve; note: nearly all actives have a fitted effect of over 55% in size); settings: Potency: AChE enzyme activity inhibition
Summary of the method: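 Compound or DMSO vehicle was pin-transferred onto recombinant human AChE (50 mU/mL as dispensed) and left 30 min at room temperature. Acetylthiocholine with DTNB then started the reaction, read colorimetrically 10 min later.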

[13] = target: Acetylcholinesterase (Homo sapiens) (UniProt P22303); assay: Acetylcholinesterase (AChE) small molecule antagonists: fluorescence cell-based qHTS assay (AID 1347398; calls by dose curve; note: nearly all actives have a fitted effect of over 50% in size; note: potency is the fitted concentration of half-maximal effect); settings: Potency: AChE activity
Summary of the method: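 Using neuroblastoma SH-SY5Y cells as the enzyme source, test chemicals are preincubated 30 min at 37 C; AChE-driven acetylthiocholine cleavage is then quantified by thiocholine-dependent Thiolite Green fluorescence after 40 min at room temperature.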

[14] = target: Cytochrome P450 2D6 (Homo sapiens) (UniProt P10635); assay: Cytochrome P450 Family 2 Subfamily D Member 6 (CYP2D6) small molecule antagonists: luciferase reporter qHTS assay (AID 1671196); note: nearly all actives have a fitted effect of over 50% in size; note: potency is the fitted concentration of half-maximal effect
Summary of the method: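 Chemicals tested for interference with CYP2D6 activity; proluciferin substrate, NADPH regeneration, 1 h at room temperature, luminescent detection.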

[15] = target: Cytochrome P450 2C19 (Homo sapiens) (UniProt P33261); assay: Cytochrome P450 Family 2 Subfamily C Member 19 (CYP2C19) small molecule antagonists: luciferase reporter qHTS assay (AID 1671197); note: nearly all actives have a fitted effect of over 65% in size; note: potency is the fitted concentration of half-maximal effect
Summary of the method: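 P450-Glo CYP2C19 screening system; proluciferin substrate; DMSO compound stocks; 10 min RT preincubation; NADPH regeneration, 1 h at 37C; luciferin detection reagent, 20 min RT; luminescence as RLU.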

[16] = target: Cytochrome P450 2C9 (Homo sapiens) (UniProt P11712); assay: Cytochrome P450 Family 2 Subfamily C Member 9 (CYP2C9) small molecule antagonists: luciferase reporter qHTS assay (AID 1671198); note: nearly all actives have a fitted effect of over 50% in size; note: potency is the fitted concentration of half-maximal effect
Summary of the method: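 CYP2C9 activity was measured with a P450-Glo proluciferin substrate. Enzyme–substrate mix was held with compound for 10 min at room temperature, then NADPH regeneration solution was added for 1 h at 37C. Luciferin product was read as luminescence.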

[17] = target: Cytochrome P450 1A2 (Homo sapiens) (UniProt P05177); assay: Cytochrome P450 Family 1 Subfamily A Member 2 (CYP1A2) small molecule antagonists: luciferase reporter qHTS assay (AID 1671199); note: nearly all actives have a fitted effect of over 50% in size; note: potency is the fitted concentration of half-maximal effect
Summary of the method: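 Read-out is luminescence from luciferin detection reagent (20 min) proportional to CYP1A2 activity; compounds in DMSO preincubated 10 min with enzyme and proluciferin substrate, then NADPH regeneration solution, 1 h, room temperature.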

[18] = target: Voltage-gated inwardly rectifying potassium channel KCNH2 (Homo sapiens) (UniProt Q12809); assay: Human Ether-a-go-go-Related Gene (hERG) channel small molecule antagonists: fluorescence cell-based qHTS assay (AID 1671200)
Summary of the method: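 First, 1000 cells per well are seeded and cultured overnight at 37 C. Next, FluxOR II dye is loaded for 1 h at room temperature, protected from light. After 10 more minutes, stimulus is added and fluorescence is read.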

[19] = target: Cytochrome P450 3A4 (Homo sapiens) (UniProt P08684); assay: Cytochrome P450 Family 3 Subfamily A Member 4 (CYP3A4) small molecule antagonists: luciferase reporter qHTS assay (AID 1671201)
Summary of the method: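 Enzyme and proluciferin substrate are mixed with test chemicals for 10 min, then NADPH regeneration system drives turnover for 1 h at room temperature. A detection reagent halts the reaction; luminescence after 20 min gives relative activity.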

[20] = target: Acetylcholinesterase (Homo sapiens) (UniProt P22303); assay: Acetylcholinesterase (AChE) small molecule antagonists: enzyme-based qHTS assay with human liver microsomes (AID 1347399; calls by dose curve; note: nearly all actives have a fitted effect of over 60% in size; note: potency is the fitted concentration of half-maximal effect); settings: Potency: qHTS inhibition
Summary of the method: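 Recombinant human AChE (50 mU/mL in the enzyme mix) and human liver microsomes (0.25 mg/mL final) were preincubated with compound and NADPH (0.25 mg/mL final) for 30 min at 37 C. Acetylthiocholine/DTNB was then added; thiocholine was read colorimetrically after 10 min at room temperature.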
% is set by controls: 0 for no effect and ±100 for the full control effect.

Sequence of Voltage-gated inwardly rectifying potassium channel KCNH2 (Homo sapiens) (Q12809 whole entry, looked up): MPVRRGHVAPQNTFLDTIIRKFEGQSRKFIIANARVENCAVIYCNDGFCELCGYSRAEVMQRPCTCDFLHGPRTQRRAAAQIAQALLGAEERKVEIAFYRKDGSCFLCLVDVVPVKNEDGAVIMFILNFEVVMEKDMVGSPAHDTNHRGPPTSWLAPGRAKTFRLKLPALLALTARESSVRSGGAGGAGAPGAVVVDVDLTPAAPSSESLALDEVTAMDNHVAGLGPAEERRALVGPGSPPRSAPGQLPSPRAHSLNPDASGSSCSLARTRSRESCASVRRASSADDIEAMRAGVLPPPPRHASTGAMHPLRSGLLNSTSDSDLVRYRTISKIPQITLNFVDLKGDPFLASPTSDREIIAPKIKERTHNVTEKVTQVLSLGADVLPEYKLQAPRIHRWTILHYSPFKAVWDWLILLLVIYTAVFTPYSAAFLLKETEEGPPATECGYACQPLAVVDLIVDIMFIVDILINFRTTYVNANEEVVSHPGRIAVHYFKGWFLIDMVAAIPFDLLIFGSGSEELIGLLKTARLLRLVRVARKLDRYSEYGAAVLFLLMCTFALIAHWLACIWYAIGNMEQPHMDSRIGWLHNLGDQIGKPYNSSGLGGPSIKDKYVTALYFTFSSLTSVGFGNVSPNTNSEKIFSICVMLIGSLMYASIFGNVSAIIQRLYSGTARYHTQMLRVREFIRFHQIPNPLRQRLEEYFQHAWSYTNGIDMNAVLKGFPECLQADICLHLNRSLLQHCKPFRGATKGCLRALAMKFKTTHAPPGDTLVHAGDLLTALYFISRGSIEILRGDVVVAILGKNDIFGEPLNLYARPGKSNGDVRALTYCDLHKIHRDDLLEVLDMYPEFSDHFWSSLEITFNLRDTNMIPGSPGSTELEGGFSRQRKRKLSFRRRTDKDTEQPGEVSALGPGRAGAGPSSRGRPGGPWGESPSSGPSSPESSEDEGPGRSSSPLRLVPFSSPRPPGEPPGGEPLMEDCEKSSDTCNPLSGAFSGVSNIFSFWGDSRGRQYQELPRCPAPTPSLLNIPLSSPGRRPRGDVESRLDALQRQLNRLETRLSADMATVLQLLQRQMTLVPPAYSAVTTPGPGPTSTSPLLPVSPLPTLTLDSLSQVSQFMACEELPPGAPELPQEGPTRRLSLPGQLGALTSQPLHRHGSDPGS
Sequence of Thyrotropin-releasing hormone receptor (Homo sapiens) (P34981 whole entry, looked up): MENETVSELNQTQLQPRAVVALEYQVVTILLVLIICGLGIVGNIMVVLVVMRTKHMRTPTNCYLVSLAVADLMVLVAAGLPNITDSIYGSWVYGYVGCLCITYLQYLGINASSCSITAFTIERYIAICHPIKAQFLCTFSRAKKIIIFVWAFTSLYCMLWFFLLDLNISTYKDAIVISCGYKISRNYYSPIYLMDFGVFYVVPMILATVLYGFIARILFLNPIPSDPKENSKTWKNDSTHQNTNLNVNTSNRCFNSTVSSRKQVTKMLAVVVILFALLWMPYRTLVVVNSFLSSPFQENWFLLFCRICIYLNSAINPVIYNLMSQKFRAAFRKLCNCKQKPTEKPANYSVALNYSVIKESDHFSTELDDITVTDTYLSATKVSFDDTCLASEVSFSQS
Sequence of Cytochrome P450 2C9 (Homo sapiens) (P11712 whole entry, looked up): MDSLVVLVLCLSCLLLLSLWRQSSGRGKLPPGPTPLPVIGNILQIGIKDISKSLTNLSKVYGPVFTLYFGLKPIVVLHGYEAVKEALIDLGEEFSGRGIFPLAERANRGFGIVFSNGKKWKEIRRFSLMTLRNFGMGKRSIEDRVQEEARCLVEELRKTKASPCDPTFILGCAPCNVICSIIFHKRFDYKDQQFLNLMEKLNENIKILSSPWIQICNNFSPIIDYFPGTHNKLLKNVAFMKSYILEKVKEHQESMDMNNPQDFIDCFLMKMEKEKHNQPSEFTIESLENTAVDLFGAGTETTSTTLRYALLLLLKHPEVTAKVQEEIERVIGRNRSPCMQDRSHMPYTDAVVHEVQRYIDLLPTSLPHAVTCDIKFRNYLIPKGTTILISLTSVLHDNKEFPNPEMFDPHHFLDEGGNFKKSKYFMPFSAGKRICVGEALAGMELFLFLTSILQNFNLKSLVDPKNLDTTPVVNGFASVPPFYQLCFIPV
Sequence of Nuclear receptor subfamily 1 group I member 2 (Rattus norvegicus) (Q9R1A7 whole entry, looked up): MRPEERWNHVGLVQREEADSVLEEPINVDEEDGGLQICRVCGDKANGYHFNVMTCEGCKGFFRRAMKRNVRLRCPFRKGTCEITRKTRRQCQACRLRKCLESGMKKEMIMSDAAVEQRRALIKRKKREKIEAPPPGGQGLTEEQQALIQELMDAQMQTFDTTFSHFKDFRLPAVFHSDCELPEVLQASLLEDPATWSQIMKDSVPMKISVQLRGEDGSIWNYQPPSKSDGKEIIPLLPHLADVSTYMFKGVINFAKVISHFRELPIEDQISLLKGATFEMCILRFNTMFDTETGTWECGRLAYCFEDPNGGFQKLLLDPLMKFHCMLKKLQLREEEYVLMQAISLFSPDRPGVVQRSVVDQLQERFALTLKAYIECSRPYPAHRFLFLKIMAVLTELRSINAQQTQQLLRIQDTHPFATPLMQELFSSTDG
Sequence of Cytochrome P450 1A2 (Homo sapiens) (P05177 whole entry, looked up): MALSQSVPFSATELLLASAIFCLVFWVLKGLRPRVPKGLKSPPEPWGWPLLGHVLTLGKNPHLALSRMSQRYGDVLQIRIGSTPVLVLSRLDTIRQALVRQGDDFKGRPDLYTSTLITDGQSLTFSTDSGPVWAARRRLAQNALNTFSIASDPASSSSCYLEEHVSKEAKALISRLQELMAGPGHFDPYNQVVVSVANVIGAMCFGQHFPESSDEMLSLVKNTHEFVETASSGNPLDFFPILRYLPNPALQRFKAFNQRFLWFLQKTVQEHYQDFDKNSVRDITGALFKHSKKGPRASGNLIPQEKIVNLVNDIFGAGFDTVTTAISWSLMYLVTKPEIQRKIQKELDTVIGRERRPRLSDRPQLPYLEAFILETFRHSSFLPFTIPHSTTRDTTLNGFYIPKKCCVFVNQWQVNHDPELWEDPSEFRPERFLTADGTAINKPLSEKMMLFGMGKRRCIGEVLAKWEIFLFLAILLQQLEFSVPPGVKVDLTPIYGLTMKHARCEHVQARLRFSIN
Sequence of Nuclear receptor subfamily 1 group I member 2 (Homo sapiens) (O75469 whole entry, looked up): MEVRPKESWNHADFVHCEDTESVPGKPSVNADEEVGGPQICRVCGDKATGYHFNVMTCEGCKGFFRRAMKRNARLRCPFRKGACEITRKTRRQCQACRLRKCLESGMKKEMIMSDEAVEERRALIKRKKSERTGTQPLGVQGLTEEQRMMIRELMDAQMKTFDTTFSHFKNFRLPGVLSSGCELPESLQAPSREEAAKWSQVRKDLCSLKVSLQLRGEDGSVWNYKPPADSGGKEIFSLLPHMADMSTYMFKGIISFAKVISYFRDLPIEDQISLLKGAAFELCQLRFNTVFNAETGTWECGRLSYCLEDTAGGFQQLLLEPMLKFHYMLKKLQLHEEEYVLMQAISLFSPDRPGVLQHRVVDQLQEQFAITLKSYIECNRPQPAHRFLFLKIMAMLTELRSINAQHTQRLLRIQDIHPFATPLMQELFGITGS
Sequence of Acetylcholinesterase (Homo sapiens) (P22303 whole entry, looked up): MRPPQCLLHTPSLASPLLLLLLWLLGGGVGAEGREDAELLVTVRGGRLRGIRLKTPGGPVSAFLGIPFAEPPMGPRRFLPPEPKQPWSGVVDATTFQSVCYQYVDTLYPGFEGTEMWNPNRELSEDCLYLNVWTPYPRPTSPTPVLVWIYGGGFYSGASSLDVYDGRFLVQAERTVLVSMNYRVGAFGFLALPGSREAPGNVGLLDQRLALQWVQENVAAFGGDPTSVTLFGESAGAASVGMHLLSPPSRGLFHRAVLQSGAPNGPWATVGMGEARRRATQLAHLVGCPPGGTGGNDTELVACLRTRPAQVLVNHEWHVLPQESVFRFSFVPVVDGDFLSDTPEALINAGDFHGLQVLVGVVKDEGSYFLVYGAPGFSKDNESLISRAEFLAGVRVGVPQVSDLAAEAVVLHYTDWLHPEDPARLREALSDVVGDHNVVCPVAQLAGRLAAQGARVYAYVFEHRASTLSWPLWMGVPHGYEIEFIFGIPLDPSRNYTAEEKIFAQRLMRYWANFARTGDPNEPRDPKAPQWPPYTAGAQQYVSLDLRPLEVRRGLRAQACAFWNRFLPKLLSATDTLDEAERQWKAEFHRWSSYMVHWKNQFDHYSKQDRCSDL
Sequence of Cytochrome P450 3A4 (Homo sapiens) (P08684 whole entry, looked up): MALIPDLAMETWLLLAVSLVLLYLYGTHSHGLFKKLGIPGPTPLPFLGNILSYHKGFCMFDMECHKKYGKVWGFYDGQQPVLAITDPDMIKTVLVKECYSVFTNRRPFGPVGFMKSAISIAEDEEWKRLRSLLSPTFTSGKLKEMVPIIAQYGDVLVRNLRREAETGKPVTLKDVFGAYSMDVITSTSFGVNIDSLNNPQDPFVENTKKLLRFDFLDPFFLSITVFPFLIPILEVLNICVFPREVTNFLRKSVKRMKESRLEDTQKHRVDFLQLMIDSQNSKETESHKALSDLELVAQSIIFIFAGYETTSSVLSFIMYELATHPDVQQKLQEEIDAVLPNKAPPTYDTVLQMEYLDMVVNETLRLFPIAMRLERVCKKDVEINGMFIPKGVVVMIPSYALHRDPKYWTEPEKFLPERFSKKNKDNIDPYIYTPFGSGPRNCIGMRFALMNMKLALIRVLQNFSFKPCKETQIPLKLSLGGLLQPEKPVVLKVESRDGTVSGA

O=[N+]([O-])c1cc([As](=O)(O)O)ccc1O
inactive: outcome [1] | Potency [2] | outcome [3] | Potency [4] | outcome [5] | Potency [6] | Potency [7] | Potency [9] | Potency [10] | Potency [11] | Potency [12] | Potency [13] | Potency [14] | Potency [15] | Potency [16] | Potency [17] | Potency [18] | Potency [19]
active: Potency [8] 12.6 µM

COP(=S)(OC)Oc1ccc(SC)c(C)c1
active: Potency [7] 60.4 µM and 37.6 µM | Potency [14] 39.5 µM and 39.9 µM | Potency [15] 1.57 µM and 710 nM and 1.1 µM | Potency [16] 7.02 µM and 6.33 µM and 6.92 µM | Potency [17] 1.98 µM and 2.24 µM and 1.62 µM
inactive: outcome [1] | Potency [2] | outcome [3] | Potency [4] | outcome [5] | Potency [6] | max activation [8] 1.15% | Potency [9] | Potency [10] | Potency [11] | Potency [12] | Potency [13] | Potency [18]

Nc1ccc(N)cc1
active: Potency [4] 48.8 µM and 54.5 µM | Potency [7] 54.5 µM [middle of 4 runs] | Potency [10] 25.1 µM | Potency [14] 39.9 µM | Potency [15] 34.7 µM [middle of 4 runs] | Potency [16] 11.3 µM and 28.3 µM and 8.71 µM
inactive: outcome [1] | outcome [3] | outcome [5] | Potency [18]
54.5 µM (active) and inactive: Potency [2] | Potency [6]

CC12CC1(C)C(=O)N(c1cc(Cl)cc(Cl)c1)C2=O (stereo unspecified)
active: Potency [7] 60.9 µM and 24.3 µM | Potency [15] 22.4 µM | Potency [17] 9.99 µM and 14.2 µM
inactive: outcome [1] | Potency [2] | outcome [3] | Potency [4] | outcome [5] | Potency [6] | Potency [11] | Potency [12] | Potency [13] | Potency [20] | Potency [14] | Potency [18] | Potency [19]

CCCCC(CC)C(=O)Cl (stereo unspecified)
inactive: outcome [1] | Potency [2] | outcome [3] | Potency [4] | outcome [5] | Potency [6] | Potency [7] | Potency [11] | Potency [12] | Potency [13] | Potency [20] | Potency [14] | Potency [15] | Potency [16] | Potency [18] | Potency [19]
inactive and 63.3 µM (active): Potency [17]

CNC(=O)Oc1cccc2ccccc12
inactive and 89.4 µM (active): Potency [20]
active: Potency [9] 3.16 µM | Potency [13] 3.56 µM | Potency [15] 35.3 µM and 63.3 µM and 17.4 µM
2.22 µM (active) and inactive: Potency [11]
68 µM (active) and inactive: Potency [7]
39.6 µM (active) and inactive: Potency [14]
inactive: outcome [1] | Potency [2] | outcome [3] | Potency [4] | outcome [5] | Potency [6] | max activation [8] -0.0164% | Potency [10] | Potency [18] | Potency [19]
28 µM (active) and inactive: Potency [16]

CC(=O)/C=C/c1ccccc1
active: Potency [15] 78.2 µM
inactive: outcome [1] | Potency [2] | outcome [3] | Potency [4] | outcome [5] | Potency [6] | Potency [7] | Potency [11] | Potency [12] | Potency [13] | Potency [20] | Potency [16] | Potency [18] | Potency [19]
inactive and 35.6 µM (active): Potency [14]

COC(C)(C)CCCC(C)C/C=C/C(C)=C/C(=O)OC(C)C (stereo unspecified)
active: Potency [7] 47.8 µM | Potency [10] 11.2 µM | Potency [15] 24.5 µM | Potency [16] 62.2 µM and 17.4 µM
inactive: outcome [1] | Potency [2] | outcome [3] | Potency [4] | outcome [5] | Potency [6] | max activation [8] -0.367% | Potency [9] | Potency [11] | Potency [12] | Potency [13] | Potency [14] | Potency [18] | Potency [19]

O=C(O)COc1ccccc1
inactive: outcome [1] | Potency [2] | outcome [3] | Potency [4] | outcome [5] | Potency [6] | Potency [7] | max activation [8] -1.4% | Potency [9] | Potency [10] | Potency [11] | Potency [12] | Potency [13] | Potency [20] | Potency [14] | Potency [15] | Potency [16] | Potency [17] | Potency [18] | Potency [19]

Cl/C=C/Cl
inactive and 29.6 µM (active): Potency [7]
inactive: outcome [1] | Potency [2] | outcome [3] | Potency [4] | outcome [5] | Potency [6] | Potency [11] | Potency [12] | Potency [13] | Potency [20] | Potency [14] | Potency [15] | Potency [16] | Potency [18] | Potency [19]

O=C(O)CCCc1ccc(N(CCCl)CCCl)cc1
active: Potency [4] 34.5 µM and 21.7 µM and 21.1 µM
54.7 µM (active) and inactive: Potency [6]
inactive: outcome [1] | Potency [2] | outcome [3] | outcome [5] | Potency [7] | Potency [11] | Potency [12] | Potency [13] | Potency [20] | Potency [14] | Potency [15] | Potency [16] | Potency [18] | Potency [19]
